Source: article PMC4336329 (PLoS ONE, 2015)
Out of some 310,000 compounds screened, about 14,000 (4.5%) showed an effect of 50% or more. The effect is printed as a negative number. This excerpt belongs to a sample that is enriched for strong results.

target: human ether-à-go-go-related gene (hERG) potassium channel (human, UniProt Q12809); experiment: primary screen, population patch clamp on CHO cells stably expressing hERG; higher = less effect of the substance
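Also: peak tail current of the secondary pulse compared with the same well before compound.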

Sequence of human ether-à-go-go-related gene (hERG) potassium channel (Q12809 whole entry, looked up): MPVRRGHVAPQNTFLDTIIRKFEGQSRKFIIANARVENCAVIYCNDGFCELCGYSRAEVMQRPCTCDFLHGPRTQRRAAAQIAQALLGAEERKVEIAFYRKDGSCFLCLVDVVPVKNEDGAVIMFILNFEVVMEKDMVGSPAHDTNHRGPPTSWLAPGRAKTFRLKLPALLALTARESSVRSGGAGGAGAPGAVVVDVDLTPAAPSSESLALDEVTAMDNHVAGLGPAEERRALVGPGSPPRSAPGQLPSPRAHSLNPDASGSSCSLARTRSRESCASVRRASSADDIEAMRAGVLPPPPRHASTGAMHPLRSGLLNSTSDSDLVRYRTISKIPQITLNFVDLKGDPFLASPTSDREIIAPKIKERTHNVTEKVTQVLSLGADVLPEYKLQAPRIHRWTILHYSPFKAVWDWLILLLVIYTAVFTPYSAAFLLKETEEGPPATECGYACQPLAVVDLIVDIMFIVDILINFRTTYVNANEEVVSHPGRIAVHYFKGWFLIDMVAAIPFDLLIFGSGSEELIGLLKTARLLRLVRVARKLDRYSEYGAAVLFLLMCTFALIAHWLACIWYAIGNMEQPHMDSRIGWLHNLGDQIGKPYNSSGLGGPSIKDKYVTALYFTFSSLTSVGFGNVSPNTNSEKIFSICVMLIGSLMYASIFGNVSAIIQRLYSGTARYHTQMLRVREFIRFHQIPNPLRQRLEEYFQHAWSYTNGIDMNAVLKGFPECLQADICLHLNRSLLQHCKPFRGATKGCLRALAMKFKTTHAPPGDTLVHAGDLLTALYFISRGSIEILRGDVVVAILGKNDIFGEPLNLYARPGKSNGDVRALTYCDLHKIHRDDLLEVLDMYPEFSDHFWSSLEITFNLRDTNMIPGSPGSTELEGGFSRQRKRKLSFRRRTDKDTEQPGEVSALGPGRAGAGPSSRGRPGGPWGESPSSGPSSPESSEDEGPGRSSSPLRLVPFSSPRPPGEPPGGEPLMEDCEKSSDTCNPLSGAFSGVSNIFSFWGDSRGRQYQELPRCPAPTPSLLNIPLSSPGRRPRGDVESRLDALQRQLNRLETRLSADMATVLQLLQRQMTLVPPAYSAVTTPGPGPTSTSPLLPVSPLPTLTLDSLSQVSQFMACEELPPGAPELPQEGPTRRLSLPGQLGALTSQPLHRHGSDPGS

| Compound | hERG current change (%, negative = inhibition) at 10uM |
| --- | --- |
| CCOc1ccc(CN2CCCC(C(=O)c3ccccc3OC)C2)cc1 (stereo not drawn) | -82% |
| Cc1cccc(C(=O)N(CCc2ccccc2)Cc2ccccc2)c1[N+](=O)[O-] | 4.17% |
| CCOC(=O)N1CCN(CC(O)COc2ccc(C)c(C)c2)CC1.Cl (stereo not drawn) | 6.64% |
| COc1cc(NC(=O)c2cccc(Br)c2)nc(OC)n1 | 3.34% |
| COc1cccc(CNS(=O)(=O)c2cc(-c3cc(C)no3)ccc2C(C)C)c1 | -7.33% |
| OCCN1CCN(Cc2cc(Cl)c3cccnc3c2O)CC1 | 16.6% |
| C/C(=N\NC(=O)Cn1cc([N+](=O)[O-])cn1)c1ccc(O)cc1 | -5.56% |
| Cc1cc(NC(=O)c2cccc(S(=O)(=O)N3CCOCC3)c2)c2ccccc2n1 | -16.2% |
| O=C1CC2(CCCCC2)Oc2ccc(Cl)cc21 | 1.26% |
| CCCCCCOC(=O)C(C#N)c1nc2ccccc2nc1N1CCN(C)CC1 (stereo not drawn) | -74.7% |
| Cl.NS(=O)(=O)c1ccc(CCNCC#Cc2ccccc2)cc1 | -21.6% |
| CCCCn1c(N)c(N(CC(C)C)C(=O)CN2C(=O)c3ccccc3C2=O)c(=O)[nH]c1=O | -7.79% |
| Cc1nn2c3ccccc3n(CC(=O)c3cccs3)c2nc1=O | 1.78% |
| CCOC(=O)c1c(CCl)nc2ccccc2c1-c1ccccc1 | 5.72% |
| OCCC1CN(Cc2cnc(-c3cccc4ccccc34)nc2)CCN1C1CCCCC1 (stereo not drawn) | -13.2% |
| CCc1nnc(NC(=O)CSc2ccc(-c3nc4ccc(C)cc4[nH]3)cn2)s1 | 6.54% |
| CCOc1ccc2oc(=O)cc(CN3CCN(C(=O)c4ccco4)CC3)c2c1 | -69.4% |
| O=C(Cn1ncc2c(=O)oc3ccccc3c21)N1CCN(c2ccccn2)CC1 | -41% |
| O=C(O)CCCCCn1c(SCC(=O)N2CCCC2)nc2ccsc2c1=O | 16.9% |
| O=C(Cn1c(=O)oc2ccccc21)N1CCCC1 | 14.4% |
| CCCOc1ccc(C(C(=O)OCCN(CC)CC)c2ccccc2)cc1.O=C(O)C(=O)O (stereo not drawn) | -43% |

| Compound | hERG current change (%, negative = inhibition) at 10uM |
| --- | --- |
| O=[N+]([O-])c1ccccc1OCCCOc1cccc2cccnc12 | -15.3% |
| COCC(C)n1c(SCc2ccc(C(=O)OC)o2)nc2ccccc2c1=O (stereo not drawn) | -8.61% |
| Cc1ccc(C(=O)N/C(=C/c2ccc(-c3ccc([N+](=O)[O-])cc3)o2)C(=O)NCCCN(C)C)cc1 | -73.7% |
| C[C@]12CC[C@@H]3c4cc(O)c(O)cc4CC[C@H]3[C@@H]1CC[C@@H]2O | 24.1% |
| Cc1cc(Br)ccc1NC(=O)CN(C)C(=O)C1CSC2(C)CCC(=O)N12 (stereo not drawn) | 11.5% |
| CCCC(C)(C)NC(=O)CCCCC(=O)NC(C)(C)CCC | -9.49% |
| CC(=O)N1CCN(c2ccc(NC(=O)c3ccc(OCc4ccccc4)cc3)cc2)CC1 | 16.7% |
| CCCCN1C(N)=NC[C@@H]1c1ccccc1 | -2.61% |
| Cc1cc(CNC(=O)c2cccc([N+](=O)[O-])c2C)c2ccccc2n1 | -53% |
| Brc1cccc(OCCCCn2cncn2)c1 | 11.2% |
| CN(CC(=O)Nc1ccccc1Br)C(=O)c1cc2c(s1)CCCCC2 | -1.74% |
| O=C(O)c1cc(=O)n(Cc2ccccc2)c(=O)[nH]1 | 15% |
| Cc1c(C(=O)N(Cc2ccco2)Cc2cccs2)oc2ccccc12 | -34.2% |
| Cc1ccc(-c2cn(-c3ccccc3)c3[n+]2CCCS3)cc1.[Br-] | -29.1% |
| S=c1[nH]nc(COc2ccccc2)n1/N=C/c1ccc(Cl)cc1 | 22.4% |
| COCCn1c(SCC(=O)N(C)c2c(N)n(Cc3ccccc3)c(=O)[nH]c2=O)nnc1-c1cccc(C)c1 | 24.7% |
| COc1ccc(CC2(CO)CCN(Cc3cnn(-c4ccc(F)cc4)c3)CC2)cc1 | -76.4% |
| CCCCNc1nc(CC)c2c(c1C#N)CCCC2 | 8.24% |
| CCCNC(=O)c1ccc(C)c(NC(=O)C2=C(C)OCCS2)c1 | 3.06% |
| O=C(COC(=O)c1ccccc1NC(=O)c1ccco1)NC1CC1 | -19% |
| COc1cc2ncc(C(=O)c3ccccc3)c(N3CCN(Cc4ccccc4)CC3)c2cc1OC | -12.9% |

| Compound | hERG current change (%, negative = inhibition) at 10uM |
| --- | --- |
| OCCN1CCN(c2ncnc3c2c(-c2ccccc2)cn3-c2ccc(F)cc2)CC1 | -74.3% |
| CCOC(=O)c1cnc2c(ccc3ccccc32)c1NCCN(C)C | -7.47% |
| C=C(C)C(=O)Nc1cccc(C2=NOC3(C2)C[C@@H](C(N)=O)N(C(=O)C(=C)C)C3)c1 (stereo partly drawn) | 7.14% |
| O=C1NC(=O)C2(CCC(C(=O)O)C2)N1 (stereo not drawn) | 19.3% |
| COc1ccc(-c2ccc(/C=N/N3C(=O)C4C5C=CC(C6CC56)C4C3=O)o2)c([N+](=O)[O-])c1 (stereo not drawn) | -58.9% |
| O=C(COc1ccccc1)N(Cc1nnc(-c2ccccc2Cl)o1)C1CC1 | -15% |
| CCOc1ccc(N2CC(C(=O)NCCc3ccc(F)cc3)CC2=O)cc1 (stereo not drawn) | -65.8% |
| CN1CCCN(C(=O)c2cc(-c3cccc4ccccc34)nc3ccccc23)CC1.Cl | -59.4% |
| COc1cc(CC(NC(C)=O)C(=O)NC2CCN(S(=O)(=O)c3ccc(NC(C)=O)cc3)CC2)cc(OC)c1 (stereo not drawn) | 21.7% |
| COc1ccc(-n2c(C)c([N+](=O)[O-])c3ccc(O)c(CN(C)C)c32)cc1 | -57.6% |
| Cc1ccc(N2CCOCC2)c2c1C(=O)c1ccccc1C2=O | -19.1% |
| COc1ccc(N2C(=S)NC(C)(C)CC2(C)c2ccc(OC(C)=O)cc2OC(C)=O)cc1 (stereo not drawn) | 6.26% |
| N#Cc1ccc(Cn2c(-c3ccc(F)cc3)noc2=O)cc1 | -17.8% |
| CCOC(=O)c1cnc2c(Cl)c(Cl)ccc2c1NCCN1CCOCC1.Cl | 14.3% |
| CCC(CC)COC(=O)C1=C(C)NC(=O)NC1c1ccc([N+](=O)[O-])cc1 (stereo not drawn) | 11.6% |
| O=C(CCN1CCN(S(=O)(=O)c2ccc(F)cc2)CC1)Nc1ccccc1F | -8.34% |
| COC(=O)c1ccccc1NC(=S)NC(=O)c1ccc2c(c1)OCO2 | 32.6% |
| O=C(COc1ccccc1)NCC(c1ccco1)N1CCN(c2ccccc2)CC1 (stereo not drawn) | -26.6% |
| COc1ccc(CC(=O)N2CCN(c3ccccc3)CC2)cc1OC | 18.4% |
| CCN1CCN(C(=O)c2ccc3c(c2)N(Cc2ccc(F)cc2)C(=O)c2ccccc2S3=O)CC1 (stereo not drawn) | -9.09% |
| O=c1[nH]c(=O)n(-c2ccc(Cl)cc2)c(O)c1C=NCCN1CCCCC1 | 2.13% |

| Compound | hERG current change (%, negative = inhibition) at 10uM |
| --- | --- |
| CCOc1ccc2ncc(C(=O)c3ccc(OC)cc3)c(N3CCN(CC)CC3)c2c1 | -74.5% |
| COc1ccc(C2/C=C\CN(S(=O)(=O)/C=C/c3ccccc3)[C@H](Cc3ccccc3)C(=O)N2Cc2ccc(F)cc2)cc1 (stereo partly drawn) | 8.05% |
| CCN(CC)S(=O)(=O)c1cc(-c2nn(C)c(=O)c3ccccc23)ccc1C | -53.5% |
| CC(NC1c2ccccc2-c2ccccc21)c1ccccc1 (stereo not drawn) | 9.54% |
| Cc1cc(=O)oc2cc(Oc3ccc([N+](=O)[O-])cc3[N+](=O)[O-])ccc12 | -64.4% |
| CSc1ccc(S(=O)(=O)Nc2ccc(NC(C)=O)cc2)cc1 | -11.3% |
| COc1ccccc1C(=O)C1CCCN(Cc2ccc3c(c2)OCCO3)C1 (stereo not drawn) | -40.5% |
| COc1ccc(Cl)cc1C(=O)CSc1nnnn1C1CCCCC1 | -4.88% |
| COc1ccc(OCCn2ccnc2)cc1 | 12.4% |
| Cc1ccc2c(c1)C1CN(C)CCC1N2C(=O)Cn1nnc(-c2ccccc2F)n1 (stereo not drawn) | -60.1% |
| CCN1C(=O)C(CC(=O)Nc2ccc(OC)cc2)N(CCCN2CCN(c3ccc(F)cc3)CC2)C1=S (stereo not drawn) | -37.6% |
| COc1ccc(NC(=O)COC(=O)CC2CCCC2)cc1Cl | -1.21% |
| O=C(NCc1ccco1)c1cc(-c2ccccc2)nn1CC1CC(c2cccnc2)=NO1 (stereo not drawn) | -63.9% |
| CC1CCCN(C(=O)CSc2nnc3ccccn23)C1 (stereo not drawn) | 4.63% |
| COCCN(CC(=O)Nc1cccc(C)c1C)C(=O)c1cc2ccccc2cc1OC | -26.7% |
| O=C(c1cc2c(s1)-c1ccccc1OC2)N1CCCC1 | -4.69% |
| Cc1cc(NC(=O)c2ccc(S(=O)(=O)N(C)CC3CCCO3)cc2)no1 (stereo not drawn) | 2.09% |
| O=c1nc2ccccc2c2n1CC(CN1CCN(Cc3ccccc3)CC1)N2 (stereo not drawn) | -66.1% |
| COc1ccc(Cn2c(CCC(=O)Nc3ccccc3)nc3cccnc32)cc1 | -9.7% |
| COc1ccc(S(=O)(=O)N(CCCN2CCCC2=O)Cc2cc3c(C)ccc(C)c3[nH]c2=O)cc1 | -36.1% |
| CCC1CCCCN1CCCNC(=O)c1ccc(CS(=O)(=O)c2ccccc2C)o1 (stereo not drawn) | -26.5% |
